Assay results as given in PubChem BioAssay.
Activity calls are given as the source filed them. No rule for the calls is given here.

assay: P. aeruginosa biofilm formation inhibitors, primary screen, PAO1 strain, BacTiter-Glo luminescence, LB-PBS (AID 1144); settings: 12 h, higher = more signal

z-score, inactive:
CO[C@H]1COC(=O)[C@@H](Cc2ccccc2)NC(=O)[C@@H](C)COC(=O)CCC[C@@H]1C -0.0381, CCOC(=O)[C@H](CC(C)C)NC(=O)CCC1CC(OC(=O)NCCc2ccc(F)cc2)CC2(CCCC(COC(=O)NCCc3ccccc3OC)O2)O1 (some centres not stated) -0.256, CCc1cc2c(nc1CC)CCN(CCC(C)=NO[C@H](C)c1cn([C@H](CO)Cc3ccccc3)nn1)C2 -0.374, CO[C@H]1COC(=O)CC=C[C@@H](C)[C@H](NS(=O)(=O)c2ccc(C)cc2)COC(=O)CCC[C@@H]1C -0.365, C=Cc1ccc([C@H]2N[C@H](C(=O)O)CC[C@@H]2C)cc1 0.53, CO[C@H]1COC(=O)[C@@H](C)COC(=O)[C@H](COCc2ccccc2)NC(=O)CC=C[C@H]1C -1.04, CCOC(=O)[C@H](CC(C)C)NC(=O)CCC1CC(OC(=O)NCc2cccc3ccccc23)CC2(CCCC(COC(=O)NCCC(C)C)O2)O1 (some centres not stated) -1.52, CO[C@H]1COC(=O)CC=C[C@@H](C)[C@H](OC)COC(=O)[C@@H]2CCCN2C(=O)CC=C[C@@H]1C 0.474, O=C1[C@H]2[C@H]3[C@H](O)[C@H](O)CC(=NOCc4ccccc4)[C@H]3CC[C@H]2C(=O)N1Cc1ccc2c(c1)OCO2 1.66, Cc1ccc(S(=O)(=O)NC(CCc2ccccc2)CC(=O)C(C)(C)C)cc1 (configuration not stated) 1.1, O=C1C=C[C@@H](O)[C@@H]2[C@@H]3C(=O)N(C[C@@H]4CCCO4)C(=O)[C@@H]3CC[C@@H]12 0.477, CC(C)=CCCC(C)=CCON=C1C[C@@H](O)[C@@H](O)[C@@H]2[C@@H]3C(=O)N(Cc4ccccc4)C(=O)[C@@H]3CC[C@@H]12 0.603, CCOC(=O)[C@H](CC(C)C)NC(=O)CCC1CC(OC(=O)NCCc2ccc(F)cc2)CC2(CCCC(COC(=O)NCCc3ccc(Cl)cc3)O2)O1 (some centres not stated) -0.204, CC(=O)Nc1ccc([C@@H]2N[C@H](C(=O)O)CC[C@H]2C)cc1 -1.51, CCOC(=O)NN=C1C[C@@H](O)[C@@H](O)[C@@H]2[C@@H]3C(=O)N(c4cccc(Oc5ccccc5)c4)C(=O)[C@@H]3CC[C@H]12 -0.215, Cc1ccc(S(=O)(=O)N[C@H]2COC(=O)CC=C[C@H](C)[C@@H](NS(=O)(=O)c3ccc(C)cc3)COC(=O)CC=C[C@@H]2C)cc1 -0.681, CC1O[C@H]2C3=C(C(=O)[C@@H]4O[C@@H]4[C@H]3O)[C@@H]1C1[C@@H](C)OC=C3[C@H](O)C4O[C@@H]4C(=NOCc4ccccc4)[C@]312 (some centres not stated) 0.933, C[C@@H](c1ccccc1)N1C(=O)[C@H]2[C@H]3[C@H](O)[C@H](O)CC(=NO[C@@H]4O[C@H](CO)[C@@H](O)[C@H](O)[C@H]4O)[C@@H]3CC[C@H]2C1=O -0.783, CON=C(C)CCC(=O)OC[C@H]1O[C@H](c2ccccc2)C=C[C@@H]1Oc1ccc(OC)cc1 -0.38, COC(=O)[C@H](C)NC(=O)CCC1CC(OC(=O)NCc2ccc3c(c2)OCO3)CC2(CCCC(COC(=O)NCC(c3ccccc3)c3ccccc3)O2)O1 (some centres not stated) -0.405, COC(=O)[C@H](C)NC(=O)CCC1CC(OC(=O)NCCc2ccc(F)cc2)CC2(CCCC(COC(=O)NCCC(C)C)O2)O1 (some centres not stated) -1.41, O=C1[C@H]2[C@H]3[C@H](O)[C@H](O)CC(=NOCc4ccccc4)[C@@H]3CC[C@H]2C(=O)N1c1ccc(F)cc1F -1, CC(C)=CCCC(C)=CCON=C1C[C@@H](O)[C@@H](O)[C@@H]2[C@@H]3C(=O)N(C4CCCCC4)C(=O)[C@@H]3CC[C@@H]12 0.233, CC(C)CON=C1C[C@@H](O)[C@@H](O)[C@@H]2[C@@H]3C(=O)N(Cc4ccc5c(c4)OCO5)C(=O)[C@@H]3CC[C@H]12 1.01, CCOC(=O)[C@H](Cc1ccccc1)NC(=O)CCC1CC(OC(=O)NCc2ccc3c(c2)OCO3)CC2(CCCC(COC(=O)NCCc3ccccc3OC)O2)O1 (some centres not stated) 0.8, Cc1cc2c(c(=O)o1)[C@@H](O)[C@H]1O[C@H]1C2=O 0.0297, CC(=O)O[C@H]1C2=CO[C@H](C)[C@H]3[C@H]4C5=C([C@H](O)[C@H]6O[C@H]6C5=O)[C@H](OC4C)[C@@]23C(=O)[C@@H]2O[C@@H]21 (some centres not stated) 0.298, CCOC(=O)[C@H](Cc1ccccc1)NC(=O)CCC1CC(OC(=O)NCc2cccc3ccccc23)CC2(CCCC(COC(=O)NCc3ccccc3)O2)O1 (some centres not stated) -1.29, CO[C@@H]1COC(=O)[C@@H](C)COC(=O)[C@@H](C)NC(=O)CC=C[C@@H]1C -2.01, CCOC(=O)[C@H](Cc1ccccc1)NC(=O)CCC1CC(OC(=O)NCc2ccc3c(c2)OCO3)CC2(CCCC(COC(=O)NCCC(C)C)O2)O1 (some centres not stated) -0.749, COc1ccc(COC(=O)NN=C2C[C@@H](O)[C@@H](O)[C@@H]3[C@@H]4C(=O)N(C5CCCCC5)C(=O)[C@@H]4CC[C@H]23)cc1 0.345, CCC1=NOC(CCC2CC(OC(=O)NCc3cccc4c3OCO4)CC3(CCCC(COC(=O)NCCc4ccccc4OC)O3)O2)C1 (configuration not stated) 0.249, COC(=O)CC=C[C@@H](C)[C@@H](C=NO[C@@H]1O[C@H](COC(C)=O)[C@@H](OC(C)=O)[C@H](OC(C)=O)[C@H]1OC(C)=O)NS(=O)(=O)c1ccc(C)cc1 -0.202, CCOC(=O)[C@H](CC(C)C)NC(=O)CCC1CC(OC(=O)NCc2ccc3c(c2)OCO3)CC2(CCCC(COC(=O)NCCCN3CCCC3=O)O2)O1 (some centres not stated) -0.767, O=C1C2=CC[C@H]3C(=O)N(c4cccc(Oc5ccccc5)c4)C(=O)[C@H]3[C@H]2[C@H](O)[C@@H]2O[C@H]12 0.478, COC(=O)[C@H](C)NC(=O)CCC1CC(OC(=O)NCc2ccc3c(c2)OCO3)CC2(CCCC(COC(=O)NCc3cccc(C(F)(F)F)c3)O2)O1 (some centres not stated) -0.0589, CO[C@H]1COC(=O)CC=C[C@H](C)[C@@H](OC)COC(=O)[C@@H](C)NC(=O)CC=C[C@@H]1C -1.15
